# Bioassay records deposited in PubChem by National Center for Advancing Translational Sciences (NCATS).
# HT1080 IDH1KD tx = qHTS for induction of synthetic lethality in tumor cells producing 2HG: qHTS for the HT-1080-IDH1KD cell line; Potency, µM (highest dose often 46.1 µM), for the others: top-dose activity, negative = toxicity, most hits filed as cytotoxic; HT-1080 IDH1 knockdown viability, ATP luminescence, 48 h; AID 686971, 2013; 360,000 compounds, 2% hits;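 also: 0% = DMSO wells and -100% = cell-free medium wells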
#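 HT-1080-IDH1KD cells (IDH1 knocked down), 750/well in RPMI with 5% FBS, treated with compound 48 h at 37 degrees C. Viability by CellTiter-Glo luminescence, normalised to DMSO and no-cell wells; concentration-response curves classed.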
# HT1080-NT tox = qHTS for induction of synthetic lethality in tumor cells producing 2HG: qHTS for the HT-1080-NT fibrosarcoma cell line; HT-1080-NT fibrosarcoma viability, CellTiter-Glo ATP luminescence, 48 h; Potency, µM (series often up to 46.1 µM), without a hit: top-dose activity, negative = less viability, most hits filed as cytotoxic; 360,000 compounds, 1.6% hits; AID 686970, 2013;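 also: NT is the 2HG producing partner of a matched IDH1 knockdown line; 0% = DMSO-treated cells and -100% = media-only wells without cells; nearly all actives have a fitted effect of over 55% in size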
#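 HT-1080-NT fibrosarcoma cells (2HG-overproducing), 750 cells/well in RPMI with 5% FBS, dosed after 2 h and incubated 48 h at 37C. CellTiter-Glo luminescence normalized to DMSO and no-cell wells; concentration-response curves fitted and classed.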
# KB-V1 MDR tox = qHTS assay for MDR1-selective chemotherapeutics: Primary screen using the drug-selected MDR subline cells KB-V1 | KB-V1 MDR cells viability, CellTiter-Glo, 72 h | Potency, µM (top dose mostly 46.1 µM), actives largely listed as cytotoxic | 400,000 compounds, 3.4% hits | AID 1347076, 2019; also: nearly all actives have a fitted effect of over 60% in size
#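 Following 72 h at 37 degrees C with compound, KB-V1 cell viability was read by CellTiter-Glo luminescence, medium being phenol-red-free DMEM plus 10% FBS; concentration-response parameters came from normalized, curve-fitted qHTS data.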
# TDP1 cell CPT = qHTS for Inhibitors of human tyrosyl-DNA phosphodiesterase 1 (TDP1): qHTS in cells in presence of CPT | chicken DT40 Tdp1-/-;hTDP1 cells + 20 nM CPT, ATP luminescence, 48 h | Potency, µM (top dose mostly 46.2 µM), without a hit: top-dose activity change, negative = growth inhibition, actives largely listed as inhibitors | 420,000 compounds, 12% hits | AID 686979, 2013; also: nearly all actives have a fitted effect of over 55% in size
#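 Chicken DT40 Tdp1-/- cells stably complemented with human TDP1 were seeded at 400 cells/well in medium containing 20 nM camptothecin, exposed to pin-transferred compounds, and grown at 37 °C for at least 48 hr. Viability was read as ATP luminescence.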
# KB-3-1 cytotox = qHTS assay for MDR1-selective chemotherapeutics: Primary screen using the parental adenocarcinoma cell KB-3-1 | KB-3-1 viability, CellTiter-Glo ATP luminescence, 72 h | Potency, µM (titrated, usually from 46.1 µM), usual class: cytotoxic | 400,000 compounds, 1.4% hits; also: nearly all actives have a fitted effect of over 60% in size
#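 Parental KB-3-1 adenocarcinoma cells in phenol-red-free DMEM with 10% FBS were pin-treated with compounds at several concentrations, incubated 72 h at 37 °C, and viability read by CellTiter-Glo luminescence; concentration-effect curves were fitted after normalization.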
# TDP1 cell noCPT = qHTS for Inhibitors of human tyrosyl-DNA phosphodiesterase 1 (TDP1): qHTS in cells in absence of CPT | DT40 Tdp1-/- hTDP1 cells, no CPT, ATP luminescence, 48 h | Potency, µM (series often up to 46.2 µM), for the others: at the top dose activity change, negative = growth inhibition, most hits filed as inhibitors | 420,000 compounds, 15% hits | AID 686978, 2013; also: nearly all actives have a fitted effect of over 55% in size
#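 Camptothecin absent (DMSO only). Human TDP1-complemented DT40 knockout cells, 400 cells/well, 37 °C for minimum 48 hr; ATP measured via CellTiter-Glo, 30 min dark incubation, luminescence.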
# * hit, by the source's call; i = inactive; ? = inconclusive; nt = no result given; ! = a repeat was not active; [ ] = dose if it differs, or a comment. The list is not random: actives were taken first. Their share in the collection is about 19%. Calls follow the shape of the dose curve; as a rule, active = well fitted curve in the direction sought with a large enough effect; inconclusive = small, poorly fitted or top-dose-only effect, or another doubt; inactive = no such curve, though single readings can be large; an effect the other way counts as inactive or inconclusive. Unless noted, % is scaled to controls: 0 for no effect and ±100 for the full control effect; potency is read from the fitted curve at half-maximal effect.
SMILES,HT1080 IDH1KD tx,HT1080-NT tox,KB-V1 MDR tox,TDP1 cell CPT,KB-3-1 cytotox,TDP1 cell noCPT
O=C(Nc1ccc2c(c1)OCO2)C1Cc2c(-c3ccc4c(c3)OCO4)ccnc2O1 (stereo unspecified),4.1µM*,?,8.2µM*,6.5µM*,?,6.5µM*
C[C@@H]1CCCCO[C@H](CN(C)C(=O)Cc2ccccc2)[C@@H](C)CN([C@H](C)CO)C(=O)c2cc(NC(=O)Nc3ccccc3)ccc2O1,-24%,-13%,i,-3%,i,29µM*
CC1Sc2ccc(S(=O)(=O)N3CCC(C(=O)N(C)Cc4ccco4)CC3)cc2NC1=O (stereo unspecified),-20%,-23%,i,15µM*,i,?
CCC(=O)c1ccccc1OCCCN1CCC(Cc2ccccc2)CC1,?,18µM*,?,?,?,?
O=C(Nc1ccccc1)c1cccc(N2C(=O)C3C4CC(C(Br)C4Br)C3C2=O)c1 (stereo unspecified),-2%,0%,nt,-5%,nt,5%
COCCn1c(SCC(=O)N2CCCc3ccccc32)nc2c(c1=O)SC(C)C2 (stereo unspecified),1%,-5%,?,?,i,?
Cc1ccccc1NC(=O)C1CCN(C(=O)c2cnn(-c3ccccc3)c2-n2cccc2)CC1,nt,nt,i,?,i,16µM*
COc1ccc(NC(=O)C2=CN3CCS(=O)(=O)N=C3C=C2)c(OC)c1,0%,17%,?,18%,i,-16%
CN(C)S(=O)(=O)c1ccc(C(=O)Nc2ccc(S(=O)(=O)NC3=NCCCCC3)cc2)cc1,9%,5%,i,-16%,i,-4%
Cc1cccc(NC(=O)C2CCN(S(=O)(=O)c3cccc4nsnc34)CC2)c1C,nt,nt,i,-25%,i,-19%
CCOC(=O)C1=C(CSc2nc3c(cc2C#N)CCC3)OC(N)=C(C#N)C1c1ccccc1 (stereo unspecified),?,?,i,29µM*,i,?
CC(C)(C)NC(=O)C(c1ccco1)N(Cc1ccc(F)cc1)C(=O)c1snc(C(N)=O)c1N (stereo unspecified),2%,-4%,18µM*,13%,i,-3%
Cc1ccccc1C(=O)Oc1cc(-c2ccc3c(c2)OCO3)cc(=O)c2c(C)oc(C)c12,nt,nt,i,?,i,?
Cc1ccc(O)c(NC(=O)c2cc3nc4c(c(C(F)(F)F)n3n2)CCc2ccccc2-4)c1,16%,27%,i,?,i,23µM*
N#Cc1ccc(S(=O)(=O)N2CCCCC2c2cc(C(=O)NCc3ccccc3)no2)cc1 (stereo unspecified),0%,4%,i,?,i,-50%
O=[N+]([O-])c1ccc2c([N+](=O)[O-])ccc3c2c1CC3,-4%,-5%,?,18µM*,i,18µM*
Cc1ccc(C)c(N2CCN(C(=O)c3cc4cc5ccc(C)cc5nc4s3)CC2)c1,nt,nt,?,?,i,6%
COc1ccc(OC)c(S(=O)(=O)N2CCC(NC(=O)c3ccccc3)CC2)c1,7%,12%,i,-7%,i,?
Cc1cccnc1C(NC(=O)C1CCN(Cc2ccc(Oc3ccccc3)cc2)CC1)c1ccc(F)cc1 (stereo unspecified),?,21µM*,?,23µM*,?,?
C=CCNC(=O)/C(=C\c1ccc2c(c1)OCO2)NC(=O)c1ccc(Br)cc1,-3%,-8%,23µM*,-22%,i,2%
CCCCC(=O)NC(c1ccc(OC)cc1)c1ccc2cccnc2c1O (stereo unspecified),?,?,i,5.8µM*,?,9.2µM*
COc1ccccc1Cn1c(C)c(C(=O)NCc2cccc(C)c2)sc1=O,-10%,-11%,?,?,i,-14%
CC(OC(=O)c1snc(C(=O)NC2CCCCC2)c1N)C(=O)NC(C)(C)C (stereo unspecified),?,-9%,?,14µM*,i,13µM*
CC(=O)c1ccc2noc(-c3ccccc3)c2c1,1%,14%,?,-9%,i,-12%
CCc1nc2c(OCc3ccc(OC(F)F)cc3)cccn2c1N(C)C(=O)c1cccs1,-18%,-16%,i,21µM*,i,16µM*
SMILES,HT1080 IDH1KD tx,HT1080-NT tox,KB-V1 MDR tox,TDP1 cell CPT,KB-3-1 cytotox,TDP1 cell noCPT
CCOc1ccc(NC(=O)c2cccc(S(=O)(=O)NCc3cccnc3)c2)cc1,6%,12%,?,-16%,i,-20%
COc1ccc2c(c1)c(=O)c(C(=O)c1ccccc1)cn2Cc1ccccc1,-1%,-2%,i,-7%,i,-14%
O=c1cc[nH]c2ccc(Cl)cc12,11%,-8%,i,-15%,i,-17%
Cc1c(C(=O)NC(C)c2ccncc2)oc2ccccc12 (stereo unspecified),-6%,10%[9.24 µM],i,-3%,i,-3%
CCOC(=O)NN1C(=O)c2ccccc2NC1c1ccc(OC)c(OC)c1 (stereo unspecified),23%,12%,i,-20%,i,-14%
Cc1ccc(Cn2c(CN3CCC(C(=O)NCc4ccccc4C)CC3)cc3ccccc32)cc1,nt,nt,i,21µM*,i,16µM*
COc1cccc(CCOC(=O)c2c(-c3ccsc3)oc3c2C(OC(C)=O)CCC3)c1 (stereo unspecified),-12%,-19%,?,?,i,?
Cc1ccc(NC(=O)C2CCN(C(=O)c3cnn(-c4ccccc4)c3-n3cccc3)CC2)cc1C,nt,nt,i,18µM*,i,?
Cc1cc(C)nc(/N=C(\N)N(Cc2ccccc2)Cc2ccccc2)n1,-24%,?,i,?,i,?
CN(C(=O)c1cccc(NC(=O)Cc2cccc(NC(=O)C3CCN(C(=O)c4ccccc4)CC3)c2)c1)C1CCCC1,0%,-10%,?,?,i,?
Cc1ccc(C(=O)N2CCCC(C(=O)c3ccc(Cl)cc3C)C2)cn1 (stereo unspecified),-7%,11%,i,-29%,?,21µM*
Cc1nc([N+](=O)[O-])cn1CC(=O)c1ccc(Cl)cc1,9%,6%,i,-18%,i,23%
O=C(CN1C2CCCC1CC(NC(=O)C1CCCCC1)C2)NCc1ccc(F)cc1 (stereo unspecified),2%,9%,?,?,i,16µM*
O=C(COc1ccccc1)Nc1nc(-c2ccncc2)cs1,-3%,0%,?,21µM*,i,16µM*
